In PubChem BioAssay:
“And” between values parts separate entries of the source, which are not always exact repeats. Equal entries are not always repeated. The source made the active and inactive calls. Rule as the data show it, unless noted: active = inhibition above about 80%; inactive = the rest.

Experiments:
[1] = stimulators of nuclear beta-catenin in C2C12, primary screen, imaging, WNT3A-conditioned medium, mouse C2C12, NPC library (AID 1117326; in the data active = nuclear beta-catenin stimulation mostly above about 4.2%, no sharp cut-off; inactive = mostly below about 10%); conditions: stronger effect = higher value
[2] = stimulators of insulin release from INS-1E, primary screen, cell-based, 5 mM glucose, NPC library (AID 1117329;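 active = compound raises insulin release from rat beta cells at 5 mM glucose, no numeric limit stated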); conditions: rat INS-1E insulin secretion, at 10 µM, stronger effect = higher value
[3] = growth inhibition of GSK3B-pretreated HCT116 cells – cell-based, CellTiter-Glo, 0.2 to 20 µM (AID 1117336;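 active = compounds lowering colon cancer cell viability after pretreatment blocking the GSK3B kinase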); conditions: HCT116 viability after GSK3B inhibitor, at 20 µM, stronger effect = higher value
[4] = inhibition of endothelial tube formation, primary screen, imaging, VEGF stimulated, CD31 staining, tube area, NPC library (AID 1117340;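 active = compound that reduces growth-factor-driven endothelial tube area in a mixed cell culture, no cutoff stated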); conditions: VEGF-stimulated ADSC/ECFC co-culture, at 10 µM, stronger effect = higher value
[5] = glucagon-like peptide 1 release enhancers, primary assay, NCI-H716 cell line, NPC library (AID 1117341;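 active = compound raises GLP1 secretion from the human gut endocrine cells, with no numeric limit stated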); conditions: NCI-H716 cells, at 10 µM, stronger effect = higher value
[6] = HCT116 colon cancer cell growth inhibition, primary screen, CellTiter-Glo luminescence, NPC library (AID 1117342;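 active = compounds that lower survival of HCT116 colon cancer cells in the luminescence readout, no numeric limit stated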); conditions: at 20 µM (top of the series)
[7] = CellTiter-Glo luminescent readout of SW480 viability loss, NPC library primary (AID 1117343;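 active = compounds that lower viability of the colon cancer cells in the luminescence readout, with no numeric limit stated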); conditions: CellTiter-Glo luminescence; at 20 µM (top of the series) unless noted
[8] = decreased DLD-1 cellular survival, CellTiter-Glo luminescent readout, NPC compound collection, primary HTS (AID 1117346;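 active = compounds that lower survival of DLD-1 colon cancer cells in the luminescence readout, no cutoff given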); conditions: DLD-1 viability, CellTiter-Glo luminescence; at 20 µM (top of the series)
[9] = differential killing of epithelial or mesenchymal cells, primary screen, imaging, PC-3E GFP, TEM4-18 mCherry, co-culture (AID 1345086;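 active = compounds killing one labelled cell type while sparing the other, by normalised counts and ratio limits, not self-fluorescent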;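 as to all read-outs here: cells exposed to compound for 72 h before imaging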;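 as to red/green cell ratio (normalised): normalised mesenchymal count divided by normalised epithelial count so high means epithelial killing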); conditions: imaging cell counts, at 1 µM; for red/green cell ratio (normalised): actives lie on both sides, counts scaled to control wells, 1 = unselective
[10] = sensitizers of A549 cells to miR-34 induction, primary screen, imaging, A549 dox-inducible miR-34, nuclei and caspase counts (AID 1347080;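 active = compounds whose cell count with miR-34 switched on is under 0.7 times the count with it off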); conditions: A549 miR-34 inducible, Hoechst nuclei count, 48 h
[11] = survival rescue of mitochondrial mutant cells in low glucose, primary screen, MELAS cybrids, Rieske KO mouse fibroblasts, CellTiter-Glo (AID 1508586;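 active = mean z-score across replicates of 1.96 or higher in either the MELAS or the Rieske mutant cell line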;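 also: z relative to plate mean and SD of compound and empty wells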)
[12] = molecular target: NAD(+) hydrolase SARM1 (Homo sapiens) (UniProt Q6SZW1); test: SARM1 TIR NADase inhibitors, cell lysate, NAD-Glo luminescence (AID 1508614;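 active = compound whose remaining NAD level is above about 45 nM, limit read from the data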;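 also: higher remaining NAD means stronger inhibition of SARM1 NADase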); conditions: SAM-TIR HEK293T lysate NADase, at 1 µM, stronger effect = higher value
Sequence of NAD(+) hydrolase SARM1 (Homo sapiens) (Q6SZW1 whole entry, looked up): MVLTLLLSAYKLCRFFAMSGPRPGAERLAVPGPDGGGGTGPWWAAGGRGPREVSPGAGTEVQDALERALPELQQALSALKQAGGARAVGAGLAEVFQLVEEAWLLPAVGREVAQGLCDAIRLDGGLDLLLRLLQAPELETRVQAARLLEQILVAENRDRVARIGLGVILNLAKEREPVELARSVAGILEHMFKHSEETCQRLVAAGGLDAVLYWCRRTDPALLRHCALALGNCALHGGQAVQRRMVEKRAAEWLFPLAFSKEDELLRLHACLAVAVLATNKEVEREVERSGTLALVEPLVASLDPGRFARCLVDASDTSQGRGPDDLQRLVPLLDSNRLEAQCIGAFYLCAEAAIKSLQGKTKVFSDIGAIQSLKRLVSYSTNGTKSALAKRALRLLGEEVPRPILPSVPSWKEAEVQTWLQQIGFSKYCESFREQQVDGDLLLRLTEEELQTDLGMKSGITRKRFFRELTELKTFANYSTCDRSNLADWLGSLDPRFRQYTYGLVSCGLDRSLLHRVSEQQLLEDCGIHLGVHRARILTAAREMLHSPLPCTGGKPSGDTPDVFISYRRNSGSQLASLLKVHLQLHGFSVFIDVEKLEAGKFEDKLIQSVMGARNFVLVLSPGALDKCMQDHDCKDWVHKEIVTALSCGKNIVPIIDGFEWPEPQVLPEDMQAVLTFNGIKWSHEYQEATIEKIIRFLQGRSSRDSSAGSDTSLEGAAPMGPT

[13] = LFS_MB_P medulloblastoma growth inhibition, cell-based, chromothripsis tumors, cisplatin or BGB combos (AID 1671449); conditions: LFS_MB_P medulloblastoma cells;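 also: cells exposed for 96 hours; 0% = vehicle DMSO and 100% = killing by high DMSO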
[14] = HDN33 neuroblastoma growth inhibition, cell-based, chromothripsis tumors, cisplatin or BGB combos (AID 1671450); conditions: HDN33 neuroblastoma cells, stronger effect = higher value;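 also: cells exposed to compound for four days; 0% = vehicle DMSO and 100% = cell killing by high DMSO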
[15] = ICB984 medulloblastoma cell growth inhibition, synergistic combos for chromothripsis tumors, cisplatin or BGB combos (AID 1671451; call rule not given here;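 also: cells exposed for 96 hours before readout; 0% = vehicle DMSO and 100% = killing by high DMSO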); conditions: ICB984 medulloblastoma cells, drug combinations, stronger effect = higher value
[16] = HTB85 osteosarcoma cell growth inhibition, synergistic combos for chromothripsis tumors, BGB or cisplatin IC20 combos (AID 1671453); conditions: HTB85 osteosarcoma cells, drug combinations, stronger effect = higher value;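 also: cells exposed for 96 hours before readout; 0% = vehicle DMSO and 100% = high DMSO killing control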
[17] = MDA-MB-436 breast carcinoma cell growth inhibition, synergistic combos for chromothripsis tumors, BGB or cisplatin combos (AID 1671458; call rule not given here;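 also: cells exposed for 96 hours; 0% = vehicle DMSO and 100% = killing by high DMSO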); conditions: MDA-MB-436 breast carcinoma growth inhibition, drug combinations, stronger effect = higher value
[18] = measured here: epithelial PC-3E GFP cell survival
[19] = measured here: mesenchymal TEM4-18 mCherry cell survival
[20] = stronger effect = lower value, cell number ratio, induced over uninduced
[21] = measured here: relative caspase fold change +Dox/-Dox
[22] = measured here: total cells with miR-34 induction, stronger effect = lower value
[23] = measured here: total cells without miR-34 induction
[24] = MELAS cybrid survival, CellTiter-Glo 48 h, stronger effect = higher value
[25] = Rieske KO mouse fibroblast survival, CellTiter-Glo 72 h
[26] = at 0.5 µM, stronger effect = higher value
[27] = measured here: combination with BGB IC20, at 0.005 µM
[28] = measured here: combination with BGB IC40, at 0.005 µM
[29] = measured here: combination with BGB IC40, at 0.05 µM
[30] = measured here: combination with cisplatin, at 0.5 µM, stronger effect = higher value
[31] = measured here: combination with cisplatin, at 5 µM, stronger effect = higher value
[32] = measured here: with BGB IC20 combination, at 0.5 µM
[33] = measured here: with cisplatin IC20 combination, at 0.5 µM
[34] = measured here: 5 uM single agent, at 5 µM
[35] = measured here: with BGB IC20, at 0.5 µM
[36] = measured here: with BGB IC20, at 5 µM
[37] = measured here: with cisplatin IC20, at 0.5 µM
[38] = measured here: with cisplatin IC20, at 5 µM
[39] = measured here: BGB combination, at 0.5 µM
[40] = measured here: BGB combination, at 5 µM
[41] = measured here: cisplatin combination, at 0.5 µM
[42] = measured here: cisplatin combination, at 5 µM

O=C(O)c1cc(=O)[nH]c(=O)[nH]1
nuclear beta-catenin stimulation ([1]; at 10 µM): 2.7% (inactive)
nuclear beta-catenin stimulation ([1]; stimulation, at 2 µM): 1.2%
insulin secretion stimulation [2]: -0.7% (inactive)
viability decrease [3]: 0.3% (inactive)
tube area decrease [4]: -4.9% (inactive)
GLP1 secretion stimulation [5]: 2.6% (inactive)
inhibition of viability [6]: 1.8% (inactive)
viability decrease (inhibition) [7]: 18.7% (inactive)
viability decrease (inhibition) [8]: 0.25% (inactive)
red/green cell ratio (normalised) [9]: 0.81 (inactive)
normalised cell number [9, 18]: 1.22
normalised cell number [9, 19]: 0.99
fold change [10, 20]: 0.909 (inactive) and 0.91 (inactive)
fold change [10, 21]: 0.683 and 0.794
cell count [10, 22]: 8860 and 8140
cell count [10, 23]: 9750 and 8950
z-score [11, 24]: -0.414 (inactive)
z-score [11, 25]: -0.146
remaining NAD [12]: 10 nM (inactive)
inhibition [13, 26]: -14.8% (inactive) and 6.04% (inactive)
inhibition [13, 27]: -3.6% and -6.88%
inhibition [13, 28]: 28.3% and -31.4%
inhibition [13, 29]: -7.85% and -7.79%
inhibition [13, 30]: -24.1% and -4.55%
inhibition [13, 31]: -5.53% and -40.7%
inhibition ([14]; BGB combo, at 5 µM): 13.5% and -51.1%
inhibition ([14]; at 0.5 µM): 15.1% (inactive) and -24.6% (inactive)
inhibition ([14]; cisplatin combo, at 5 µM): 14.4% and -17.2%
inhibition [14, 32]: 10.5% and -14.2%
inhibition [14, 33]: 24.7% and -33.5%
inhibition ([14]; single agent, at 5 µM): 12.4% and -40.1%
inhibition ([15]; BGB IC20 combo, at 0.005 µM): -7.3% and -18.5%
inhibition ([15]; BGB IC40 combo, at 0.005 µM): -15.2% and -60.1%
inhibition ([15]; BGB IC40 combo, at 0.05 µM): 9.75% and -38.4%
inhibition ([15]; at 0.5 µM): 7.77% (inactive) and -27.4% (inactive)
inhibition ([15]; cisplatin combo, at 0.05 µM): 9.75% and -43.9%
inhibition ([15]; cisplatin combo, at 0.5 µM): -1.72% and -34.4%
inhibition ([15]; cisplatin combo, at 5 µM): 27.1% and -45.2%
inhibition [15, 34]: 8.32% and 10.3%
inhibition ([16]; at 0.5 µM): 5.03% (inactive) and -15.1% (inactive)
inhibition [16, 35]: -2.41% and -19.2%
inhibition [16, 36]: 15.1% and -5.19%
inhibition [16, 37]: 6.2% and -21.8%
inhibition [16, 38]: 13% and -19.1%
inhibition ([16]; single agent, at 5 µM): 16% and -13.4%
inhibition ([17]; at 0.5 µM): 2.87% (inactive) and -29.1% (inactive)
inhibition [17, 39]: 7.16% and -31.6%
inhibition [17, 40]: 4.32% and -38.3%
inhibition [17, 41]: -8.53% and -32.8%
inhibition [17, 42]: 21.8% and -35.6%

CNC1CCCN(c2c(F)cc3c(=O)c(C(=O)O)cn(C4CC4)c3c2OC)C1 (centres undefined)
nuclear beta-catenin stimulation ([1]; at 10 µM): -0.1% (inactive)
nuclear beta-catenin stimulation ([1]; stimulation, at 2 µM): 0%
insulin secretion stimulation [2]: 5.75% (inactive)
viability decrease [3]: 42.9% (inactive)
tube area decrease [4]: -9% (inactive)
GLP1 secretion stimulation [5]: 1.4% (inactive)
inhibition of viability [6]: 10.1% (inactive)
viability decrease (inhibition) [7]: 6% (inactive)
viability decrease (inhibition) [8]: -25.9% (inactive)
red/green cell ratio (normalised) [9]: 1.13 (inactive)
normalised cell number [9, 18]: 1.05
normalised cell number [9, 19]: 1.18
fold change [10, 20]: 0.938 (inactive)
fold change [10, 21]: 0.74
cell count [10, 22]: 8330
cell count [10, 23]: 8880
z-score [11, 24]: -0.145 (inactive)
z-score [11, 25]: 0.59
inhibition [13, 26]: 6.49% (inactive)
inhibition [13, 27]: -28.5%
inhibition [13, 28]: -37.4%
inhibition [13, 29]: -26.1%
inhibition [13, 30]: 1.25%
inhibition [13, 31]: -35.3%
inhibition ([14]; BGB combo, at 5 µM): -29.7%
inhibition ([14]; at 0.5 µM): -41% (inactive)
inhibition ([14]; cisplatin combo, at 5 µM): -60.5%
inhibition [14, 32]: -39.7%
inhibition [14, 33]: -37.4%
inhibition ([14]; single agent, at 5 µM): -52%
inhibition ([15]; BGB IC20 combo, at 0.005 µM): -26.8%
inhibition ([15]; BGB IC40 combo, at 0.005 µM): -20.1%
inhibition ([15]; BGB IC40 combo, at 0.05 µM): -26.3%
inhibition ([15]; at 0.5 µM): -21.9% (inactive)
inhibition ([15]; cisplatin combo, at 0.05 µM): -26.3%
inhibition ([15]; cisplatin combo, at 0.5 µM): -35.1%
inhibition ([15]; cisplatin combo, at 5 µM): -31.2%
inhibition [15, 34]: -13.6%
inhibition ([16]; at 0.5 µM): -23.2% (inactive)
inhibition [16, 35]: -35.9%
inhibition [16, 36]: -27.5%
inhibition [16, 37]: -20.5%
inhibition [16, 38]: -18.5%
inhibition ([16]; single agent, at 5 µM): -28.7%
inhibition ([17]; at 0.5 µM): -22.5% (inactive)
inhibition [17, 39]: -19.9%
inhibition [17, 40]: -19.5%
inhibition [17, 41]: -36.1%
inhibition [17, 42]: -11.6%
